Data from PubChem BioAssay AID1159580 (chemical genetic matrix, 2015).
Hit rate of the full screen: of about 5,500 compounds, about 2,000 (36%) were called active. Roughly 18% stayed inconclusive and do not appear here. The list shows a part of the results. Unmarked numbers belong to inactive results. Rule as the data show it: active = normalized growth mostly below about 0.91 (no sharp cut-off); inconclusive = no clear call, values can overlap the other calls; inactive = mostly above about 0.92.

Test: chemical genetic growth profiling, strain panel (AID 1159580);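 also: tested at 20 µM; growth read once vehicle control cultures reached saturation at 30 °C; 1 = growth at the plate median or of vehicle wells; lower values mean less growth of the strain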
Details: S. cerevisiae deletion strains, growth OD
[1] = locus YAR019C, strain CDC15, hits give low values
[2] = locus YBL105C, strain PKC1, hits give low values
[3] = locus YBR135W, strain CKS1, hits give low values
[4] = locus YBR136W, strain MEC1, hits give low values
[5] = locus YBR160W, strain CDC28, hits give low values
[6] = locus YDL017W, strain CDC7, hits give low values
[7] = locus YDL028C, strain MPS1, hits give low values
[8] = locus YDL101C, strain DUN1, hits give low values
[9] = locus YDL108W, strain KIN28, hits give low values
[10] = locus YDL132W, strain cdc53, hits give low values
[11] = locus YDL214C, strain PRR2, hits give low values
[12] = locus YDR052C, strain DBF4, hits give low values
[13] = locus YDR054C, strain cdc34, hits give low values
[14] = locus YDR226W, strain ADK1, hits give low values
[15] = locus YDR477W, strain SNF1, hits give low values
[16] = locus YER123W, strain YCK3, hits give low values
[17] = locus YER133W, strain GLC7, hits give low values
[18] = locus YFL009W, strain cdc4, hits give low values
[19] = locus YFL029C, strain CAK1, hits give low values
[20] = locus YFR003C, strain YPI1, hits give low values
[21] = locus YFR019W, strain FAB1, hits give low values
[22] = locus YFR028C, strain CDC14, hits give low values
[23] = locus YGR040W, strain KSS1, hits give low values
[24] = locus YGR052W, strain FMP48, hits give low values
[25] = locus YGR092W, strain DBF2, hits give low values
[26] = locus YHR030C, strain SLT2, hits give low values
[27] = locus YHR079C, strain IRE1, hits give low values
[28] = locus YHR082C, strain KSP1, hits give low values
[29] = locus YHR205W, strain SCH9, hits give low values
[30] = locus YIL147C, strain SLN1, hits give low values
[31] = locus YJL095W, strain BCK1, hits give low values
[32] = locus YJL128C, strain PBS2, hits give low values
[33] = locus YJL157C, strain FAR1, hits give low values
[34] = locus YJR016C, strain ILV3, hits give low values
[35] = locus YJR066W, strain TOR1 (second series), hits give low values
[36] = locus YJR066W, strain TOR1, hits give low values
[37] = locus YKL048C, strain ELM1, hits give low values
[38] = locus YKL067W, strain YNK1, hits give low values
[39] = locus YKL101W, strain HSL1, hits give low values
[40] = locus YKL193C, strain SDS22, hits give low values
[41] = locus YKL203C, strain TOR2, hits give low values
[42] = locus YLR113W, strain HOG1, hits give low values
[43] = locus YLR133W, strain CKI1, hits give low values
[44] = locus YLR403W, strain SFP1, hits give low values
[45] = locus YML070W, strain DAK1, hits give low values
[46] = locus YMR001C, strain CDC5, hits give low values
[47] = locus YMR205C, strain PFK2 (second series), hits give low values
[48] = locus YMR277W, strain FCP1, hits give low values
[49] = locus YNL006W, strain LST8, hits give low values
[50] = locus YNL020C, strain ARK1, hits give low values
[51] = locus YNL161W, strain CBK1, hits give low values
[52] = locus YNL183C, strain NPR1, hits give low values
[53] = locus YNL207W, strain RIO2, hits give low values
[54] = locus YNL222W, strain SSU72, hits give low values
[55] = locus YNL307C, strain MCK1 (second series), hits give low values
[56] = locus YOL078W, strain AVO1, hits give low values
[57] = locus YOL136C, strain PFK27, hits give low values
[58] = locus YOR061W, strain CKA2, hits give low values
[59] = locus YOR119C, strain RIO1, hits give low values
[60] = locus YOR231W, strain MKK1, hits give low values
[61] = locus YOR329C, strain SCD5, hits give low values
[62] = locus YPL031C, strain PHO85, hits give low values
[63] = locus YPL153C, strain RAD53, hits give low values
[64] = locus YPL204W, strain HRR25, hits give low values
[65] = locus YPL209C, strain IPL1, hits give low values
[66] = locus YPR025C, strain CCL1, hits give low values
[67] = locus YPR106W, strain ISR1, hits give low values
[68] = locus YPR111W, strain DBF20, hits give low values
[69] = strain NNK1, hits give low values
[70] = strain TSCII, hits give low values
[71] = locus YAL013W, strain DEP1, hits give low values
[72] = locus YBR229C, strain ROT2, hits give low values
[73] = locus YDR150W, strain NUM1, hits give low values
[74] = locus YEL061C, strain CIN8, hits give low values
[75] = locus YGR078C, strain PAC10, hits give low values
[76] = locus YHR087W, strain rtc3, hits give low values
[77] = locus YJR043C, strain POL32, hits give low values
[78] = locus YJR075W, strain HOC1, hits give low values
[79] = locus YLR039C, strain RIC1, hits give low values
[80] = locus YLR058C, strain SHM2 (second series), hits give low values
[81] = locus YLR085C, strain ARP6, hits give low values
[82] = locus YLR262C, strain YPT6, hits give low values
[83] = locus YML094W, strain GIM5, hits give low values
[84] = locus YMR219W, strain ESC1, hits give low values
[85] = locus YMR263W, strain SAP30, hits give low values
[86] = locus YNL153C, strain GIM3, hits give low values
[87] = locus YNL298W, strain CLA4 (second series), hits give low values
[88] = locus YNL322C, strain KRE1, hits give low values
[89] = locus YNR030W, strain Alg12, hits give low values
[90] = locus YPL055C, strain LGE1, hits give low values
[91] = locus YPL241C, strain CIN2, hits give low values
[92] = locus YPR135W, strain CTF4, hits give low values

O=C(OCc1ccccc1Br)c1cc([N+](=O)[O-])cc([N+](=O)[O-])c1
normalized growth [1]: 0.973
normalized growth [2]: 0.986
normalized growth [3]: 0.969
normalized growth [4]: 0.98
normalized growth [5]: 0.988
normalized growth [6]: 0.984
normalized growth [7]: 0.981
normalized growth [8]: 0.985
normalized growth [9]: 0.969
normalized growth [10]: 0.961
normalized growth [11]: 0.846
normalized growth [12]: 0.984
normalized growth [13]: 0.965
normalized growth [14]: 0.981
normalized growth [15]: 0.841
normalized growth [16]: 0.84
normalized growth [17]: 0.888
normalized growth [18]: 0.983
normalized growth [19]: 0.975
normalized growth [20]: 0.977
normalized growth [21]: 0.905
normalized growth [22]: 0.974
normalized growth [23]: 0.868
normalized growth [24]: 0.871
normalized growth [25]: 0.757
normalized growth [26]: 0.92
normalized growth [27]: 0.96
normalized growth [28]: 0.923
normalized growth [29]: 0.83
normalized growth [30]: 0.976
normalized growth [31]: 0.92
normalized growth [32]: 0.944
normalized growth [33]: 0.825
normalized growth [34]: 0.973
normalized growth [35]: 0.781
normalized growth [36]: 0.885
normalized growth [37]: 0.922
normalized growth [38]: 0.876
normalized growth [39]: 0.88
normalized growth [40]: 0.974
normalized growth [41]: 0.939
normalized growth [42]: 0.892
normalized growth [43]: 0.887
normalized growth [44]: 0.857
normalized growth [45]: 0.825
normalized growth [46]: 0.967
normalized growth [47]: 0.842
normalized growth [48]: 0.988
normalized growth [49]: 0.974
normalized growth [50]: 0.869
normalized growth [51]: 0.988
normalized growth [52]: 0.947
normalized growth [53]: 0.966
normalized growth [54]: 0.989
normalized growth [55]: 0.877
normalized growth [56]: 0.978
normalized growth [57]: 0.867
normalized growth [58]: 0.809
normalized growth [59]: 0.952
normalized growth [60]: 0.937
normalized growth [61]: 0.973
normalized growth [62]: 0.876
normalized growth [63]: 0.866
normalized growth [64]: 0.86
normalized growth [65]: 0.984
normalized growth [66]: 0.982
normalized growth [67]: 0.976
normalized growth [68]: 0.973
normalized growth [69]: 0.977
normalized growth [70]: 0.976

CC1CC(=O)Nc2ccccc2N1C(=O)c1ccc([N+](=O)[O-])cc1 (centres undefined)
normalized growth [71]: 1.01
normalized growth [72]: 1.01
normalized growth (locus YCL061C, strain MRC1, hits give low values): 1.02
normalized growth [8]: 1.05
normalized growth (locus YDL134C, strain PPH21, hits give low values): 1.01
normalized growth [73]: 0.937
normalized growth [74]: 0.991
normalized growth [75]: 1.03
normalized growth [26]: 1.01
normalized growth [76]: 0.978
normalized growth (locus YJL187C, strain SWE1, hits give low values): 1.01
normalized growth [77]: 1.02
normalized growth [78]: 1.01
normalized growth [79]: 1.03
normalized growth [80]: 0.998
normalized growth [81]: 1.03
normalized growth [82]: 1
normalized growth [83]: 1.02
normalized growth [84]: 1.01
normalized growth [85]: 1.05
normalized growth [86]: 1.02
normalized growth [87]: 1.05
normalized growth [88]: 1
normalized growth [89]: 1.02
normalized growth (locus YOL006C, strain TOP1, hits give low values): 1.01
normalized growth [90]: 0.996
normalized growth [91]: 1.02
normalized growth [92]: 1.03

NC(=NS(=O)(=O)c1cc(Cl)c(Oc2ccc([N+](=O)[O-])cc2Cl)c(Cl)c1)c1cccnc1
normalized growth [71]: 1
normalized growth [72]: 0.993
normalized growth [8]: 0.976
normalized growth [73]: 0.948
normalized growth [74]: 1.01
normalized growth [75]: 1
normalized growth [26]: 0.924
normalized growth [76]: 1.01
normalized growth [77]: 1
normalized growth [78]: 0.992
normalized growth [79]: 1.09
normalized growth [80]: 1.01
normalized growth [81]: 1.05
normalized growth [82]: 1.09
normalized growth [83]: 1.01
normalized growth [84]: 0.997
normalized growth [85]: 0.95
normalized growth (locus YNL128W, strain TEP1, hits give low values): 1.02
normalized growth [86]: 0.992
normalized growth [87]: 1.02
normalized growth [88]: 1.01
normalized growth [89]: 1.01
normalized growth [90]: 0.912
normalized growth [91]: 1.01
normalized growth [92]: 0.96

N/C(=N/OC(=O)c1ccc([N+](=O)[O-])cc1)c1c(Cl)cccc1Cl
normalized growth [1]: 0.939
normalized growth [2]: 0.946
normalized growth [3]: 0.949
normalized growth [4]: 0.941
normalized growth [5]: 0.967
normalized growth [6]: 0.958
normalized growth [7]: 0.948
normalized growth [8]: 0.975
normalized growth [9]: 0.952
normalized growth [10]: 0.938
normalized growth [11]: 0.91
normalized growth [12]: 0.955
normalized growth [13]: 0.94
normalized growth [14]: 0.944
normalized growth [15]: 0.764
normalized growth [16]: 0.936
normalized growth [17]: 0.805
normalized growth [18]: 0.935
normalized growth [19]: 0.953
normalized growth [20]: 0.95
normalized growth [21]: 0.825
normalized growth [22]: 0.942
normalized growth [23]: 0.848
normalized growth [24]: 0.71
normalized growth [25]: 0.465 (active)
normalized growth [26]: 0.268 (active)
normalized growth [27]: 0.536
normalized growth [28]: 0.872
normalized growth [29]: 0.449 (active)
normalized growth [30]: 0.94
normalized growth [31]: 0.418 (active)
normalized growth [32]: 0.973
normalized growth [33]: 0.863
normalized growth [34]: 0.942
normalized growth [35]: 0.598 (active)
normalized growth [36]: 0.642
normalized growth [37]: 1.02
normalized growth [38]: 0.924
normalized growth [39]: 0.911
normalized growth [40]: 0.935
normalized growth [41]: 0.758
normalized growth [42]: 0.661 (active)
normalized growth [43]: 0.898
normalized growth [44]: 0.69
normalized growth [45]: 0.883
normalized growth [46]: 0.941
normalized growth [47]: 0.905
normalized growth [48]: 0.921
normalized growth [49]: 0.958
normalized growth [50]: 0.881
normalized growth [51]: 0.954
normalized growth [52]: 0.578
normalized growth [53]: 0.915
normalized growth [54]: 0.954
normalized growth [55]: 0.613 (active)
normalized growth [56]: 0.938
normalized growth [57]: 0.936
normalized growth [58]: 0.919
normalized growth [59]: 0.746
normalized growth [60]: 0.57 (active)
normalized growth [61]: 0.954
normalized growth [62]: 0.7
normalized growth [63]: 0.693
normalized growth [64]: 0.671
normalized growth [65]: 0.955
normalized growth (locus YPL256C, strain CLN2, hits give low values): 0.733 (active)
normalized growth [66]: 0.955
normalized growth [67]: 0.984
normalized growth [68]: 0.979
normalized growth [69]: 0.982
normalized growth [70]: 0.942
